Molecules are shown by their SMILES. Inconclusive results are not listed. Where a call stands in place of a potency, no number is given. Calls of active or inactive are those of the source. Calls follow the shape of the dose curve; as a rule, active = well fitted inhibition curve with a large enough effect; inconclusive = small, poorly fitted or top-dose-only effect; inactive = no such curve, though single readings can be large or run the other way.

Chain of Papain (Carica papaya) (P00784 whole entry, looked up): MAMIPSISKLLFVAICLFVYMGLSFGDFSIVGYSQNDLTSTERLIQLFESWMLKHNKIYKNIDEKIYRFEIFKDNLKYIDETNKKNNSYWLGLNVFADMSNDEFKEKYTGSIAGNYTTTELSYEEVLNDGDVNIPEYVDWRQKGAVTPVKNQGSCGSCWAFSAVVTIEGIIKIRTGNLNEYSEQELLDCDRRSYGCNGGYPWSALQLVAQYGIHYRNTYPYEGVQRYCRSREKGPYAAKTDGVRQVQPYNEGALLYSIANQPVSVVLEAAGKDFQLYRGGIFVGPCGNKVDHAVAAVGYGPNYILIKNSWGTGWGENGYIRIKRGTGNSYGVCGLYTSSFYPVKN

This test addresses Papain (Carica papaya) (UniProt P00784). Put plainly: Primary qHTS assay for inhibitors of the protease papain (AID 1645873).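 Also: papain turnover of Z-FR-AMC read as the AMC fluorescence gain over 10 min.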 To be noted: papain Z-FR-AMC cleavage, AMC fluorescence; series mostly up to 49.8 µM. Background: Quantitative high-throughput screening tests each substance at several concentrations.
In the case of `O=C(O)CN(CCOCCOCCN(CC(=O)O)CC(=O)O)CC(=O)O`, the Potency entry is “inactive”. The entry for `O=C(CCCN1CCC(O)(c2cccc(C(F)(F)F)c2)CC1)c1ccc(F)cc1` is “inactive”; for `N[C@@H](COP(=O)(O)O)C(=O)O` it is “inactive”; for `CC(=O)Nc1nnc(S(N)(=O)=O)s1` it is “inactive”. In the case of `Brc1c(NC2=NCCN2)ccc2nccnc12`, the Potency entry is “inactive”. Then `OC(CCN1CCCCC1)(c1ccccc1)C1CCCCC1` (centres undefined), with “inactive”; and `NC(Cc1ccc(Cl)cc1)C(=O)O` (centres undefined), with “inactive”. Then `CC(C(=O)O)c1ccc(CC2CCCC2=O)cc1` (centres undefined), with “inactive”; and `COC(=O)[C@@H](N)Cc1ccc(O)c(O)c1`, with “inactive”.

Take `c1cc(CN2CCCCC2)cc(OCCCNc2nc3ccccc3s2)c1`: the Potency result was “inactive”.

Take `CN(C)C/C=C(/c1ccc(Br)cc1)c1cccnc1`: the Potency entry is “inactive”. As for `COc1cc(C(=O)OCCCN2CCCN(CCCOC(=O)c3cc(OC)c(OC)c(OC)c3)CC2)cc(OC)c1OC`, the Potency result is “inactive”. The entry for `COc1ccc2c(c1OC)C(=O)O[C@@H]2[C@H]1c2c(cc3c(c2OC)OCO3)CCN1C` is “inactive”; for `Cc1nc2sccn2c(=O)c1CCN1CCC(=C(c2ccc(F)cc2)c2ccc(F)cc2)CC1` it is “inactive”; for `Cc1scc2c1N(C(=O)CN1CCN(C)CC1)c1ccccc1NC2=O` it is “inactive”. `CC(=O)OCC1=C(C(=O)O)N2C(=O)[C@@H](NC(=O)Cc3cccs3)[C@H]2SC1`: the Potency entry was “inactive”. The entry for `CN(C)CCCN1c2ccccc2Sc2ccccc21` is “inactive”. As for `O=C(O)CN(CCN(CC(=O)O)CC(=O)O)CCN(CC(=O)O)CC(=O)O`, the Potency result is “inactive”. In the case of `CCc1cccc(N(C)C(N)=Nc2cccc3ccccc23)c1`, the Potency result was “inactive”.

As to `CC1=NS(=O)(=O)c2cc(Cl)ccc2N1`, the Potency entry is “inactive”.

As for `CN(C)C(=O)Oc1cccc([N+](C)(C)C)c1`, the Potency entry was “inactive”. As for `NC(=O)c1ncn([C@@H]2O[C@H](CO)[C@@H](O)[C@H]2O)c1O`, the Potency entry is “inactive”.

Take `CCCOc1ccccc1-c1nc2n[nH]nc2c(=O)[nH]1`: the Potency result was “inactive”. The entry for `C[N+](C)(C)CCOC(N)=O` is “inactive”.

With `CN1CCN(CC(=O)N2c3ccccc3C(=O)Nc3cccnc32)CC1`, the Potency result is “inactive”. Then `NCCCNCCSP(=O)(O)O`, with “inactive”. With `CN1CCN(C2=Nc3ccccc3Oc3ccc(Cl)cc32)CC1`, the Potency entry was “inactive”. For the compound `CCCCNc1ccc(C(=O)OCCN(C)C)cc1`, the Potency result was “inactive”. Then `CCO/C([O-])=N/c1c[n+](N2CCOCC2)no1`, with “inactive”.

Source of the values: PubChem BioAssay (NCATS).
